Compound activity: PubChem, National Center for Advancing Translational Sciences (NCATS)
Only a selection was taken, and hits are over-represented in it overall.
Menin-MLL TR inh: qHTS Assay for Inhibitors Targeting the Menin-MLL Interaction in MLL Related Leukemias: Competition With Texas Red Labeled MLL-derived Mutant Peptide | O00255 | Menin + Texas Red MLL mutant peptide, fluorescence polarization | Potency, µM (top dose mostly 61.6 µM), without a hit: top-dose FP activity change, negative = inhibition, hits mostly inhibitors | actives 0.23% (n = 270,000); active = well fitted inhibition curve with a large enough effect in the polarisation, with a control signal flat, not every such curve was filed as active; inconclusive = small, poorly fitted or top-dose-only effect, or effect the other way, or a change in a side signal; inactive = no such curve, though single readings can be large or run the other way; the % refers to the polarisation; also: potency is read from the fitted curve at half-maximal effect; % of control where 0% means no effect
Target sequence (O00255 whole entry, looked up): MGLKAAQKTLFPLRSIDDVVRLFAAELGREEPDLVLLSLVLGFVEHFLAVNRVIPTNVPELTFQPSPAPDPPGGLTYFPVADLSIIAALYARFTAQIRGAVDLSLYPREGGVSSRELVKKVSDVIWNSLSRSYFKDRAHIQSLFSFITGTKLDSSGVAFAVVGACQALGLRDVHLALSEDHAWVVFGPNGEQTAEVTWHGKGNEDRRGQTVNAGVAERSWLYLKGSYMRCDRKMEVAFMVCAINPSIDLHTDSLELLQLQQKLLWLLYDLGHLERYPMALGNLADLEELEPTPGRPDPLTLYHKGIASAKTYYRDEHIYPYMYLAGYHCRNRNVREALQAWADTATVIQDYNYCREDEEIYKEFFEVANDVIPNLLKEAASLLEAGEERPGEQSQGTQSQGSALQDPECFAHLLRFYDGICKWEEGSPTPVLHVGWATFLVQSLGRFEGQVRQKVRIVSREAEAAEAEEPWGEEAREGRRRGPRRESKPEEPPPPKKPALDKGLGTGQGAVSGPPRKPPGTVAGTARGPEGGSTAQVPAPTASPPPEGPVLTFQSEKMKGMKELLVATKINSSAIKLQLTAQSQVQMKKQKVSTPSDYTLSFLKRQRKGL
ERG-DNA inh: qHTS for Small Molecule Inhibitors of the ERG Ets/DNA interaction | Transcriptional regulator ERG (Homo sapiens), P11308 | fluorescence polarization, His-ERG Ets domain / labelled DNA | Potency, µM (top dose mostly 76.9 µM), inactives show at the top dose FP activity, negative = inhibition, actives largely listed as inhibitors | actives 0.028% (n = 370,000) | AID 624246, 2012; active = well fitted inhibition curve with a large enough effect in the polarisation, with a control signal flat; inconclusive = small, poorly fitted or top-dose-only effect, or effect the other way, or a change in a side signal; inactive = no such curve, though single readings can be large or run the other way; the % refers to the polarisation;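 also: polarization taken with two DNA probes labelled with fluorescein and Texas red; potency is read from the fitted curve at half-maximal effect; % of control where 0% means no effect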
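His-tagged ERG Ets domain (1 uM in the protein solution; 300mM KCl, 50mM Tris-HCl, 1mM EDTA, 1mM DTT, pH 7.5) received compound, then a probe mix of 5 nM fluorescein-DNA and 100nM Texas-615-DNA. Fluorescence polarization was read for both dyes.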
MLL CXXC-DNA inh: qHTS Fluorescence Polarization Assay for Inhibitors of MLL CXXC domain - DNA interaction | Histone-lysine N-methyltransferase 2A (Homo sapiens), Q03164 | MLL-CXXC / FITC-HOXA9 DNA fluorescence polarization | Potency, µM (top dose mostly 115 µM), without a hit: at the highest dose activity change, negative = inhibition, hits mostly inhibitors | actives 0.037% (n = 290,000) | AID 2662, 2010; active = well fitted inhibition curve with a large enough effect in the polarisation, with a control signal flat, not every such curve was filed as active; inconclusive = small, poorly fitted or top-dose-only effect, or effect the other way, or a change in a side signal; inactive = no such curve, though single readings can be large or run the other way; the % refers to the polarisation; also: potency is read from the fitted curve at half-maximal effect
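Purified MLL-CXXC (added from a 7 uM solution) was preincubated 5 min at ambient with pinned compounds in 50 mM Tris-HCl pH 7.5, 50 mM NaCl, 1 mM DTT, 0.05% BSA. Fluorescein-labeled HOX-A9 DNA (50 nM solution) followed, 30 min, then polarization read.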
Menin MLL FP FL: qHTS Assay for Inhibitors Targeting the Menin-MLL Interaction in MLL Related Leukemias: Competition With Fluorescein Labeled MLL-derived Peptide; FP activity change, % at 61.4 µM; 290,000 tested, under 10 active; Fluorescence polarization, fluorescein-MLL peptide displacement from menin; AID 1766, 2009; active = well fitted curve in the direction sought with a large enough effect in the polarisation, not every such curve was filed as active; inconclusive = small, poorly fitted or top-dose-only effect, or effect the other way, or a change in a side signal; inactive = no such curve, though single readings can be large or run the other way; the % refers to the polarisation; also: % of control where 0% means no effect
Mm-Cpn inhibitor: Inhibitors of TCP-1 ring complex (TRiC) of Methanococcus maripaludis (MmCpn): qHTS. Chaperonin Mm-Cpn (Methanococcus maripaludis). purified Mm-Cpn ATPase, ADP Transcreener TR-FRET. Potency, µM (highest dose often 76.9 µM), for inactives: at the highest dose activity, negative = inhibition, usual class: inhibitors. actives 0.031% (n = 330,000); also: potency is read from the fitted curve at half-maximal effect; % is scaled to controls: 0 for no effect and ±100 for the full control effect; nearly all actives have a fitted effect of over 80% in size
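Inhibition of chaperonin ATP hydrolysis is measured as reduced ADP production, detected by competitive TR-FRET in which signal falls with ADP. Final enzyme 25 nM and ATP 10 uM, reacted 30 min at 37°C.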
MLL CXXC Fl: qHTS Fluorescence Polarization (FP) Assay for Inhibitors of MLL CXXC domain - DNA interaction: Fluorescein FP. shares compounds with MLL CXXC-DNA inh. MLL CXXC-DNA binding, fluorescein FP. Potency, µM (doses to about 345 µM), for inactives: at the top dose activity change, negative = inhibition, hits mostly inhibitors. actives 70% (n = 200); also: potency is read from the fitted curve at half-maximal effect; nearly all actives have a fitted effect of over 80% in size
MLL CXXC TxRed: qHTS Fluorescence Polarization (FP) Assay for Inhibitors of MLL CXXC domain - DNA interaction: Texas Red FP. shares compounds with MLL CXXC-DNA inh. MLL CXXC-DNA binding, Texas Red fluorescence polarization. Potency, µM (highest dose often 345 µM), for the others: top-dose activity change, negative = inhibition, actives largely listed as inhibitors. actives 40% (n = 200); also: potency is read from the fitted curve at half-maximal effect; % is scaled to controls: 0 for no effect and ±100 for the full control effect; nearly all actives have a fitted effect of over 75% in size
MLL CXXC HTRF: qHTS Fluorescence Polarization (FP) Assay for Inhibitors of MLL CXXC domain - DNA interaction: HTRF Assay; Potency, µM (titrated, usually from 172 µM), without a hit: top-dose activity change, negative = inhibition, hits mostly inhibitors; actives 30% (n = 210); MLL CXXC-DNA binding, HTRF, biochemical; AID 624162, 2012; shares compounds with MLL CXXC-DNA inh; also: % is scaled to controls: 0 for no effect and ±100 for the full control effect; nearly all actives have a fitted effect of over 80% in size
The depositor's hits bear a star. Unless noted, calls follow the shape of the dose curve; as a rule, active = well fitted curve in the direction sought with a large enough effect; inconclusive = small, poorly fitted or top-dose-only effect, or another doubt; inactive = no such curve, though single readings can be large; an effect the other way counts as inactive or inconclusive.

For NS(=O)(=O)c1ccc(NC(=O)c2c(Cl)cccc2Cl)cc1 the results were Menin-MLL TR inh 3%, ERG-DNA inh 3%, MLL CXXC-DNA inh inconclusive, Menin MLL FP FL 4, Mm-Cpn inhibitor 0%, MLL CXXC Fl inconclusive, MLL CXXC TxRed inconclusive and MLL CXXC HTRF -7%.
`CN(C)C1=C(Cl)C(=O)N(c2ccc(Cl)c(Cl)c2)C1=O` gave ERG-DNA inh 4%, MLL CXXC-DNA inh inconclusive, Menin MLL FP FL -19, Mm-Cpn inhibitor 0%, MLL CXXC Fl 179µM*, MLL CXXC TxRed 44% and MLL CXXC HTRF inconclusive.
For O=C(c1cccnc1)N1CCc2ccccc21 the results were Menin-MLL TR inh 18%, ERG-DNA inh -5%, MLL CXXC-DNA inh 1%, Menin MLL FP FL 12 and Mm-Cpn inhibitor -4%.
For Cc1[nH][nH]c(=O)c1C(c1ccc(-c2ccc(F)cc2)o1)c1c(C)[nH][nH]c1=O the results were Menin-MLL TR inh inconclusive, ERG-DNA inh 9%, MLL CXXC-DNA inh -14%, Menin MLL FP FL 2 and Mm-Cpn inhibitor -11%.
Screening CC(C)C(C(=O)O)N1C(=O)/C(=C/c2ccc(Br)cc2)SC1=S (stereo not drawn) returned Menin-MLL TR inh inconclusive and Menin MLL FP FL 0.
`COc1ccc(CNC(=O)c2cc(-c3cccs3)on2)cc1` gave Menin-MLL TR inh inconclusive, ERG-DNA inh -6%, MLL CXXC-DNA inh 3%, Menin MLL FP FL 7 and Mm-Cpn inhibitor 2%.
Screening CN(C)c1ccc(/C=C2\SC(=S)N(Nc3ncc(C(F)(F)F)cc3Cl)C2=O)cc1 returned Menin-MLL TR inh inconclusive, ERG-DNA inh inconclusive, MLL CXXC-DNA inh 3.2µM*, Menin MLL FP FL inconclusive, Mm-Cpn inhibitor -2%, MLL CXXC Fl 1.1µM*, MLL CXXC TxRed 113µM* and MLL CXXC HTRF 196%.
`Nc1ccc(-c2nc3ccccc3s2)cn1` gave Menin-MLL TR inh inconclusive, ERG-DNA inh -4%, MLL CXXC-DNA inh 0%, Menin MLL FP FL 0 and Mm-Cpn inhibitor inconclusive.
Screening CC(=O)C1(O)Cc2c(O)c3c(c(O)c2C(OC2CC(N)C(O)C(C)O2)C1)C(=O)c1c(O)cccc1C3=O (stereo not drawn) returned Menin-MLL TR inh inconclusive, MLL CXXC-DNA inh inconclusive, Menin MLL FP FL inconclusive, MLL CXXC Fl 4.5µM*, MLL CXXC TxRed 20µM* and MLL CXXC HTRF 270%.
`CC(=NCCCn1ccnc1)c1c(C)[nH]n(-c2ccc([N+](=O)[O-])cc2)c1=O` gave Menin-MLL TR inh 21%, ERG-DNA inh 0%, MLL CXXC-DNA inh 11%, Menin MLL FP FL 4 and Mm-Cpn inhibitor 40µM*.
`CCc1cccc(NC(=O)CSC2=NS(=O)(=O)c3ccccc32)c1` gave Menin-MLL TR inh -11%, ERG-DNA inh 8%, MLL CXXC-DNA inh 32µM*, Menin MLL FP FL 3, Mm-Cpn inhibitor 0%, MLL CXXC Fl 89µM*, MLL CXXC TxRed 113µM* and MLL CXXC HTRF 15µM*.
For C=CCOC(=O)C(=O)/C=C/c1csc2ccccc12 the results were Menin-MLL TR inh inconclusive, ERG-DNA inh 8%, MLL CXXC-DNA inh inconclusive, Menin MLL FP FL inconclusive, MLL CXXC Fl 6%, MLL CXXC TxRed inconclusive and MLL CXXC HTRF -12%.
`O=C(O)CCN1C(=O)/C(=C\c2ccc(-c3nc4ccccc4s3)o2)SC1=S` gave Menin-MLL TR inh 28%, ERG-DNA inh 10%, MLL CXXC-DNA inh inconclusive, Menin MLL FP FL inconclusive, Mm-Cpn inhibitor 1%, MLL CXXC Fl 71µM*, MLL CXXC TxRed 50µM* and MLL CXXC HTRF 24µM*.
For Cc1cc(-c2ccccc2)c2c3c(c(-c4ccccc4)n2n1)c(=O)n(C)c(=O)n3C the results were Menin-MLL TR inh 4%, MLL CXXC-DNA inh 50µM*, Menin MLL FP FL inconclusive, Mm-Cpn inhibitor 1%, MLL CXXC Fl -43%, MLL CXXC TxRed 16% and MLL CXXC HTRF 9%.
`O=C(O)c1ccc(CSc2ncn[nH]2)cc1` gave Menin-MLL TR inh 3%, MLL CXXC-DNA inh -3%, Menin MLL FP FL 2 and Mm-Cpn inhibitor -7%.
`Cc1ccc(S(=O)(=O)NC2OC(=O)C(Cl)=C2Cl)cc1` (stereo not drawn) gave Menin-MLL TR inh 11%, ERG-DNA inh -4%, MLL CXXC-DNA inh inconclusive, Menin MLL FP FL 2, Mm-Cpn inhibitor -2%, MLL CXXC Fl 89µM*, MLL CXXC TxRed 142µM* and MLL CXXC HTRF 49µM*.
Screening C=C(C)CC(C)(C)C returned Menin-MLL TR inh -11% and Menin MLL FP FL 1.
Screening CN(C)CCOc1nc(-c2ccccc2)nc2c1oc1ccccc12 returned Menin-MLL TR inh -11%, ERG-DNA inh -4%, MLL CXXC-DNA inh 35µM*, Menin MLL FP FL 3, Mm-Cpn inhibitor 1%, MLL CXXC Fl 126µM*, MLL CXXC TxRed inconclusive and MLL CXXC HTRF -9%.
